The nature of assay [1]: Quantitative High-Throughput drug screen in 47 multiple myeloma cell lines against the NCATS MIPE library collection: XG6_PLB cell viability assay (AID 1919865). Also: nearly all actives have a fitted effect of over 40% in size. The gist of the method:
(§1)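 MIPE 4.0 approved/investigational drugs; 500 cells/well; 48 h 37 °C humidified 5% CO2; CTG luminescence readout; DMSO = 100%, media = 0% viability.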

Assay [2] can be described thus: Quantitative High-Throughput drug screen in 47 multiple myeloma cell lines against the NCATS MIPE library collection: XG1_PLB cell viability assay (AID 1919866). Also: nearly all actives have a fitted effect of over 35% in size. A digest of the protocol: as §1
Assay [3] is described as follows: Quantitative High-Throughput drug screen in 47 multiple myeloma cell lines against the NCATS MIPE library collection: VP6_DJ cell viability assay (AID 1919867). Also: nearly all actives have a fitted effect of over 40% in size. A digest of the protocol:
as §1

Assay [4] in a line: Quantitative High-Throughput drug screen in 47 multiple myeloma cell lines against the NCATS MIPE library collection: UTMC2_PLB cell viability assay (AID 1919868). Also: nearly all actives have a fitted effect of over 55% in size. The following applies: CellTiter-Glo ATP luminescence, 48 h; viability (% of DMSO control): at 45.8 µM (top of the series). A digest of the protocol: as §1
On the technique in general: ATP-based viability assays read luminescence as a measure of living cells.

Assay [5] is described as follows: Quantitative High-Throughput drug screen in 47 multiple myeloma cell lines against the NCATS MIPE library collection: PE2_PLB cell viability assay (AID 1919869). Also: nearly all actives have a fitted effect of over 35% in size. A digest of the protocol:
as §1

Assay [6] can be described thus: Quantitative High-Throughput drug screen in 47 multiple myeloma cell lines against the NCATS MIPE library collection: PCM6_Riken cell viability assay (AID 1919870). Also: nearly all actives have a fitted effect of over 30% in size. A digest of the protocol: as §1
Assay [7] in a line: Quantitative High-Throughput drug screen in 47 multiple myeloma cell lines against the NCATS MIPE library collection: RPMI8226_ATCC cell viability assay (AID 1919871). Also: nearly all actives have a fitted effect of over 30% in size. The gist of the method: as §1
The nature of assay [8]: Quantitative High-Throughput drug screen in 47 multiple myeloma cell lines against the NCATS MIPE library collection: OPM2_DSMZ cell viability assay (AID 1919872). Also: nearly all actives have a fitted effect of over 30% in size. A digest of the protocol: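 We plated 500 myeloma cells per well, pinned in MIPE 4.0 compounds, and incubated for 48 hours at 37C. ATP was then quantified with CellTiter-Glo, with DMSO and media-only wells defining 100% and 0%.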

Assay [9] in a line: Quantitative High-Throughput drug screen in 47 multiple myeloma cell lines against the NCATS MIPE library collection: KMS11_JCRBsus cell viability assay (AID 1919873). Also: nearly all actives have a fitted effect of over 50% in size. The gist of the method: as §1
Assay [10] can be described thus: Quantitative High-Throughput drug screen in 47 multiple myeloma cell lines against the NCATS MIPE library collection: KMS28BM_JCRB cell viability assay (AID 1919874). Also: nearly all actives have a fitted effect of over 35% in size. A digest of the protocol: as §1

Results filed as inconclusive are left out. Calls of active or inactive are those of the source. Calls follow the shape of the dose curve; as a rule, active = well fitted cell-killing curve with a large enough effect; inconclusive = small, poorly fitted or top-dose-only effect, or effect the other way; inactive = no such curve, though single readings can be large or run the other way.
Potency is read from the fitted curve at half-maximal effect.

For the compound `CC=C(C)C(=O)O[C@H]1C(C)=C2[C@@H]3OC(=O)[C@@](C)(O)[C@@]3(O)[C@@H](OC(=O)CCC)C[C@](C)(OC(C)=O)[C@@H]2[C@@H]1OC(=O)CCCCCCC`, the Potency was 372 nM (active) in assay [1]; 46.9 nM (active) in assay [2]; 52.6 nM (active) in assay [3]; 743 nM (active) in [4]; 264 nM (active) in [5]; 11800 nM (active) in [6]. Further, the Potency in assay [7] is 74.3 nM (active); in assay [8], 33.2 nM (active); in assay [9], 33.2 nM (active); in assay [10], 166 nM (active).
Regarding `CC1(N2CCC(n3c([C@@H]4CCCNC4)nc4ccccc43)CC2)CCCCCCC1`, the Potency in assay [1] was 9350 nM (active); in assay [2], 18700 nM (active); in [3] it was 14800 nM (active); in [5], 16600 nM (active); in assay [6] it was 14800 nM (active); in assay [7], 20900 nM (active). Moreover, the values for the Potency in assay [8], in [9] and in [10] were 18700 nM (active), 13200 nM (active) and 23500 nM (active), respectively.
As to `CN(C)[C@@H]1C(=O)C(C(N)=O)=C(O)[C@@]2(O)C(=O)C3=C(O)c4c(O)cccc4[C@@](C)(O)[C@H]3[C@H](O)[C@@H]12`, the Potency is 5900 nM (active) in [1], 16600 nM (active) in assay [2], 23500 nM (active) in [3] and 20900 nM (active) in [8]. Further, the Potency entry in assay [6], in assay [9] and in assay [10] was “inactive” each time.
Regarding `CCCCCC[C@H]1C(=O)O[C@H](C)[C@H](NC(=O)c2cccc(NC=O)c2O)C(=O)O[C@@H](C)[C@@H]1OC(=O)CC(C)C`, the Potency in assay [1] was 105 nM (active); in assay [2], 23.5 nM (active); in [3], 46.9 nM (active); in assay [4], 52.6 nM (active); in [5], 209 nM (active); in assay [6], 52.6 nM (active). Further, the Potency in assay [7] is 1050 nM (active); in [9], 74.3 nM (active); in [10] it was 209 nM (active).
Take `C#CC1(O)CCC2C3CCC4=CC(=O)CCC4(C)C3CCC21C` (stereo unspecified): the Potency entry in assay [1], in [2], in assay [3], in assay [5], in assay [8] and in [9] was “inactive” in each case. The Potency in assay [10] is 18700 nM (active).
With `C=CCON=C(C[C@H]1O[C@@H]2O[C@]3(C)CC[C@@H]4[C@H](C)CC[C@@H]([C@H]1C)[C@@]24OO3)[C@H]1O[C@@H]2O[C@]3(C)CC[C@H]4[C@H](C)CC[C@@H]([C@@H]1C)[C@@]24OO3`, the Potency in assay [1] was 264 nM (active); in assay [2], 418 nM (active); in assay [3], 166 nM (active); in assay [4], 372 nM (active); in assay [5], 469 nM (active); in assay [6], 526 nM (active). The Potency in [7] is 235 nM (active); in [9], 187 nM (active); in assay [10], 332 nM (active).
As to `COc1ccc(C(=O)c2c(C)n(CCN3CCOCC3)c3cc(I)ccc23)cc1`, the Potency in [1] was 10500 nM (active); in [2], 7430 nM (active); in [3], 6620 nM (active); in assay [5], 13200 nM (active); in assay [6] it was 11800 nM (active); in assay [7], 18700 nM (active). The Potency in assay [8] was 26400 nM (active); in [9], 23500 nM (active).
As to `COc1ccc2c(c1)[C@]13CCCCC1C(C2)N(C)CC3` (stereo partly specified), the Potency entry in assay [1], in [2], in assay [4], in assay [5], in [6] and in [7] was “inactive” throughout. For the same compound, the Potency entry in [8] and in [9] was “inactive” each time.
As for `CC(C)(O)C(=O)Nc1ccc([N+](=O)[O-])c(C(F)(F)F)c1`, the Potency in assay [2] is 8330 nM (active); in assay [3], 8330 nM (active); in assay [5], 9350 nM (active); in assay [6] it was 8330 nM (active). Besides, the Potency entry in [7] and in assay [8] was “inactive” throughout.
With `COc1cccc2c1[C@]13CCN(CC4CC4)[C@H](C2)[C@]1(OC)CCC(=O)C3`, the Potency result in assay [2], in assay [5], in [6], in assay [8], in assay [9] and in assay [10] was “inactive” in each case. Also, the Potency in assay [3] is 20900 nM (active).
Turning to `CN1CCN(c2ccc([N+](=O)[O-])c3no[n+]([O-])c23)CC1`, the Potency is 20900 nM (active) in assay [2]; 14800 nM (active) in assay [3]; 18700 nM (active) in assay [4]; 23500 nM (active) in assay [5]; 5900 nM (active) in [6]; 23500 nM (active) in assay [9]. Also, the Potency in [10] is 18700 nM (active).
With `CC[C@@H]1[C@@H](C)O[C@@](O)([C@@H](C)[C@H](O)[C@H](C)[C@H]2OC(=O)C=CC=C[C@@H](C)[C@@H]([C@@H](C)[C@@H](O)[C@H](C)[C@@]3(O)C[C@H](O[C@H]4C[C@H](O)[C@H](O)[C@H](C)O4)[C@H](CC)[C@@H](C)O3)OC(=O)C=CC=C[C@@H]2C)C[C@H]1O[C@H]1C[C@H](O)[C@H](O)[C@H](C)O1`, the Potency is 469 nM (active) in assay [2]; 469 nM (active) in [3]; 1050 nM (active) in [4]; 833 nM (active) in assay [5]; 743 nM (active) in [6]; 372 nM (active) in [7]. Further, the Potency in [8] is 372 nM (active); in [9] it was 418 nM (active); in assay [10], 372 nM (active).
For the compound `N=c1c2c(-c3ccccc3)c(-c3ccccc3)n(Cc3ccccc3)c2ncn1C1CCC(O)CC1` (stereo unspecified), the Potency in assay [1] is 6620 nM (active); in assay [3], 93.5 nM (active); in assay [5], 4690 nM (active); in assay [7], 14800 nM (active); in assay [8] it was 5900 nM (active); in [9], 2090 nM (active). Besides, the Potency in assay [10] is 3320 nM (active).
With `CCOC(=O)c1cncn1[C@H](C)c1ccccc1`, the Potency result in [2], in [3], in assay [5], in assay [6], in [7] and in assay [8] was “inactive” each time. Moreover, the Potency entry in [10] was “inactive”.
With `CC(C)(O)C=CC(=O)[C@](C)(O)[C@H]1[C@H](O)C[C@]2(C)[C@@H]3CC=C4[C@@H](C=C(O)C(=O)C4(C)C)[C@]3(C)C(=O)C[C@@]12C`, the Potency was 41.8 nM (active) in [2]; 105 nM (active) in [3]; 41.8 nM (active) in assay [4]; 33.2 nM (active) in assay [5]; 29.6 nM (active) in assay [6]; 52.6 nM (active) in [7]. Also, the values for the Potency in assay [8], in assay [9] and in assay [10] were 132 nM (active), 118 nM (active) and 166 nM (active), respectively.
As for `O=C(Nc1ccncc1)C(=O)c1cn(Cc2ccc(Cl)cc2)c2ccccc12`, the Potency in [2] is 6.6 nM (active); in assay [3], 23.5 nM (active); in assay [4] it was 13.2 nM (active); in assay [6], 5.9 nM (active); in assay [7] it was 418 nM (active); in assay [8], 105 nM (active). For the same compound, the Potency in assay [9] is 5.3 nM (active); in assay [10], 4.7 nM (active).
As for `CC(C)[C@]12O[C@@H]1[C@@H]1O[C@]13[C@]1(O[C@H]1C[C@@H]1C4=C(CC[C@@]13C)C(=O)OC4)[C@H]2O`, the Potency result in [2], in assay [3], in assay [4], in [5], in assay [6] and in [7] was “inactive” throughout. In addition, the Potency entry in [8], in assay [9] and in assay [10] was “inactive” in each case.
On to `CN[C@@H]1Cc2cccc3[nH]c(=O)n(c23)C1`, for which the Potency result in [2], in [4], in assay [5], in assay [6], in assay [7] and in assay [8] was “inactive” throughout. Also, the Potency result in assay [9] and in [10] was “inactive” in each case.
As for `Cc1c(C(=O)c2cccc3ccccc23)c2cccc3c2n1[C@H](CN1CCOCC1)CO3`, the Potency entry in assay [2], in [3] and in assay [6] was “inactive” throughout. Besides, the Potency in [5], in [7], in [8], in assay [9] and in [10] was 23500 nM (active) in each case.
Take `CCOP(=O)(OCC)C(C)NC(=O)N(CCCl)N=O` (stereo unspecified): the Potency result in [2], in assay [4], in assay [5], in assay [6], in [7] and in assay [9] was “inactive” in each case. Further, the Potency entry in assay [10] is “inactive”.
As to `O=C(NCC1CCOCC1)c1cnc(Nc2ccc(Cl)cc2Cl)nc1C(F)(F)F`, the figures for the Potency in assay [1], in assay [3] and in assay [6] were 6620 nM (active), 6620 nM (active) and 5900 nM (active), respectively. In addition, the Potency result in assay [7], in [8], in assay [9] and in assay [10] was “inactive” in each case.

Values taken from PubChem BioAssay (NCATS).
